Results reported in ChEMBL document CHEMBL1961873, “Compounds: GSK PKIS; Assays: Nanosyn kinase panel” (2012).

Experiments:
[1] = target: RAC-alpha serine/threonine-protein kinase (Homo sapiens) (UniProt P31749); conditions: at 0.1 µM
[2] = target: RAC-alpha serine/threonine-protein kinase (Homo sapiens) (UniProt P31749); conditions: at 1 µM
[3] = target: RAC-beta serine/threonine-protein kinase (Homo sapiens) (UniProt P31751); conditions: at 0.1 µM
[4] = target: RAC-beta serine/threonine-protein kinase (Homo sapiens) (UniProt P31751); conditions: at 1 µM
[5] = target: RAC-gamma serine/threonine-protein kinase (Homo sapiens) (UniProt Q9Y243); conditions: at 0.1 µM
[6] = target: RAC-gamma serine/threonine-protein kinase (Homo sapiens) (UniProt Q9Y243); conditions: at 1 µM
[7] = target: G protein-coupled receptor kinase 6 (Homo sapiens) (UniProt P43250); conditions: at 0.1 µM
[8] = target: G protein-coupled receptor kinase 6 (Homo sapiens) (UniProt P43250); conditions: at 1 µM
[9] = target: T1, Rhodopsin kinase GRK7 (Homo sapiens) (UniProt Q8WTQ7); conditions: at 0.1 µM
T1 sequence (whole entry): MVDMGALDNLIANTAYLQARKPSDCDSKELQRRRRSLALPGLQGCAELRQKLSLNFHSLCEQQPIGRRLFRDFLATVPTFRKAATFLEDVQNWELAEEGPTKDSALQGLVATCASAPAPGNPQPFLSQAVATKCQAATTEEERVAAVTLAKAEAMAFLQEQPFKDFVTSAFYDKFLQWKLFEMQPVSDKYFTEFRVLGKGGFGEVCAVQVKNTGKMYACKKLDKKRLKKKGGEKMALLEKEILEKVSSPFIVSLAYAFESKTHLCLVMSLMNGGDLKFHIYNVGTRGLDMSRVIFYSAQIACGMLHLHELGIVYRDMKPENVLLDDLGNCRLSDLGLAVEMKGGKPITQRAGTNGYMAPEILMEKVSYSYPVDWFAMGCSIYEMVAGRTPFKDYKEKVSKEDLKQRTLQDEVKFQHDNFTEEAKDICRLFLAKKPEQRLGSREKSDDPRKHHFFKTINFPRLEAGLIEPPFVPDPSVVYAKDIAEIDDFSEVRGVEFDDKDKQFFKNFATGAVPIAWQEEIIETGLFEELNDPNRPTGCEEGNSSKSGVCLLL

[10] = target: T1, Rhodopsin kinase GRK7 (Homo sapiens); conditions: at 1 µM

Sequence of RAC-gamma serine/threonine-protein kinase (Homo sapiens) (Q9Y243 whole entry): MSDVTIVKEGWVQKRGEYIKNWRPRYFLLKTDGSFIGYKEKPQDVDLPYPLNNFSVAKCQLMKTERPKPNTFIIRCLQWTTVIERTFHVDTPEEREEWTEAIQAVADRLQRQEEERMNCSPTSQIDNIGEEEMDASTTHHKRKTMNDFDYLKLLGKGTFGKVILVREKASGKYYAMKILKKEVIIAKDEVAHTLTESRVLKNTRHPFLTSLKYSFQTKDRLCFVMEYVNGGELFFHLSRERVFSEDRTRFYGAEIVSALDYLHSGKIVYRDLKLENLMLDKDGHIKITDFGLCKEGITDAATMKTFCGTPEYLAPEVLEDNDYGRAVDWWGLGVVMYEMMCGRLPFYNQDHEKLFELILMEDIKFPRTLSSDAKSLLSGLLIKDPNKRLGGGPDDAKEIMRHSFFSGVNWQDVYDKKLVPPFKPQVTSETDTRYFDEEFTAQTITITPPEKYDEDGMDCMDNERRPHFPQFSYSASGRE
Sequence of RAC-alpha serine/threonine-protein kinase (Homo sapiens) (P31749 whole entry): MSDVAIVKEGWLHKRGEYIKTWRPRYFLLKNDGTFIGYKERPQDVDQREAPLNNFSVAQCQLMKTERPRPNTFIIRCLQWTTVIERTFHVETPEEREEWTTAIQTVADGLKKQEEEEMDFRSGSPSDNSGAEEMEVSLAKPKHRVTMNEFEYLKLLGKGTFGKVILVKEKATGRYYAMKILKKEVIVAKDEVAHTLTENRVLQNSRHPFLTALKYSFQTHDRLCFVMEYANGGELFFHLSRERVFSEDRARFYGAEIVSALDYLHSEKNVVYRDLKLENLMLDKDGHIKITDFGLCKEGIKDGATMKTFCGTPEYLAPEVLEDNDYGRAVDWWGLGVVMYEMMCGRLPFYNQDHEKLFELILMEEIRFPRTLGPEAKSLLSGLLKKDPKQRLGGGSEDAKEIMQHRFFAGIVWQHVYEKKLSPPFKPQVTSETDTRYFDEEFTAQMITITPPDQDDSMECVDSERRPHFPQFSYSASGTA
Sequence of G protein-coupled receptor kinase 6 (Homo sapiens) (P43250 whole entry, looked up): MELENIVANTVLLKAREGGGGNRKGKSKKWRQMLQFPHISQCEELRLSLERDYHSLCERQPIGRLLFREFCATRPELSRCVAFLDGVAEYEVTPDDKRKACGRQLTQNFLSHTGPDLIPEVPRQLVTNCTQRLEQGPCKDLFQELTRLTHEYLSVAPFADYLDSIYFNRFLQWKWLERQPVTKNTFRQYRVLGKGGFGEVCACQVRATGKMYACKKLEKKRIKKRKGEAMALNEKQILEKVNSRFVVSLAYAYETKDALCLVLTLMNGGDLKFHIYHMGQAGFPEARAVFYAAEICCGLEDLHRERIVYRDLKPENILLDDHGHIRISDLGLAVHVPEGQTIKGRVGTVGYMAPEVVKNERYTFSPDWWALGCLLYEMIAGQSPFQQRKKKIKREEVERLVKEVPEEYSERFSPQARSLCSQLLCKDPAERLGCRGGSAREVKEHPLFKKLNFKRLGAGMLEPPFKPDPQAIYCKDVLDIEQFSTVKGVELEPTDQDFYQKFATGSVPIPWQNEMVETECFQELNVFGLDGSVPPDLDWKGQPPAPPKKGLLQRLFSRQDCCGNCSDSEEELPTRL
Sequence of RAC-beta serine/threonine-protein kinase (Homo sapiens) (P31751 whole entry): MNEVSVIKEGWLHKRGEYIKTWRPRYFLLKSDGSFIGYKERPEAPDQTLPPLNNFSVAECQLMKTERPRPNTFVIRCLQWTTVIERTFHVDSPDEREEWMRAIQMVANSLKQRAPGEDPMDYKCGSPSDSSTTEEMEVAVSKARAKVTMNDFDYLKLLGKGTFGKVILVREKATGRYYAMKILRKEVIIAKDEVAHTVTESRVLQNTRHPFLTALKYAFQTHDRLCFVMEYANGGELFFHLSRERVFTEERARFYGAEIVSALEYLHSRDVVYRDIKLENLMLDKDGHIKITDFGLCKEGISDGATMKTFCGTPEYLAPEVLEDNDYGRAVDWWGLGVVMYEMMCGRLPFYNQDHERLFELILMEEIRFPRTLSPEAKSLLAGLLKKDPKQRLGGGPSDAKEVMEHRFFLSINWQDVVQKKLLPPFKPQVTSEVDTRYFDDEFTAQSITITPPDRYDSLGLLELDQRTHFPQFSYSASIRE

| SMILES | inhibition [1] [%] | inhibition [2] [%] | inhibition [3] [%] | inhibition [4] [%] | inhibition [5] [%] | inhibition [6] [%] | inhibition [7] [%] | inhibition [8] [%] | inhibition [9] [%] | inhibition [10] [%] |
| --- | --- | --- | --- | --- | --- | --- | --- | --- | --- | --- |
| NS(=O)(=O)c1ccc(N/C=C2\C(=O)Nc3ccc4ncsc4c32)cc1 | 0.54 | 0.61 | 2.08 | 2.38 | 0.65 | 3.15 | 4.87 | 18.7 | 8.46 | 6.58 |
| NC(=O)c1sc(-n2cnc3cc(C(F)(F)F)ccc32)cc1OCc1ccccc1Br | 0.26 | 0.43 | -0.81 | 0.47 | 0.03 |  | 3.71 | 1.08 | 5.6 | 5.78 |
| Cc1cc(-c2ccco2)cc(C)c1/C=C/c1cncc(-c2nn[nH]n2)c1 | -0.08 | -0.39 | -0.63 | 0.09 | -0.47 |  | -3.85 |  | 11.8 | 49.9 |
| COc1cccc(COc2cc(-n3cnc4ccccc43)sc2C(N)=O)c1 | 2.26 | 0.35 |  | 2.81 | -0.85 | -1.8 | 0.1 | 0.82 | 4.74 | -0.33 |
| CCn1c(-c2nonc2N)nc2c(C#CC(C)(C)O)ncc(OC[C@@H]3CCCN3)c21 | 68.2 | 91.1 | 79.7 |  | 67.5 | 90.4 | -2.91 | 0.91 | 6.42 | 14 |
| CCn1c(-c2nonc2N)nc2c(C#CCN)ncc(OCCCN)c21 | -0.6 | 10.9 | -0.31 | 12.8 | 1.83 | 10 | -5.01 | 6.23 | 0.4 | 7.43 |
| CCn1c(-c2nonc2N)nc2c(C#CC(C)(C)O)nc(O[C@@H](CN)c3ccccc3)cc21 | 93.7 | 96.4 |  |  | 93.3 | 95 | 1.13 | 1.51 | 3 | 114 |
| COc1cccc(-n2ncc3c(N/N=C/c4ccncc4)ncnc32)c1 | 0.24 | -0.78 | 1.42 | -0.44 | 3.63 | 0.47 | 1.7 | 1.85 | 5.1 | 5.17 |
| Nc1nonc1-c1nc2cnccc2n1C1CCCCC1 | 3.37 | 37.4 | 1.24 | 22.4 | 3.35 | 32.3 | -0.4 | 2.07 | -7.5 | 2.63 |
| COc1cc2c(cc1Nc1nc(Nc3ccsc3C(N)=O)c3cc[nH]c3n1)N(C(=O)CN(C)C)CCC2 | -0.27 | -0.06 | 2.64 | 0.91 | 2.81 | 4.75 | 27.5 | 82.8 | 22.1 | 60.3 |
| COc1cc(C=NNc2ncnc3c2cnn3Cc2ccccc2)ccc1O | -2.34 | -2.35 | -3.56 | -1.08 | -2.66 | -1.29 | -3.93 | -0.64 |  | -3.65 |
| Fc1ccc(-c2ncn(C3CCNCC3)c2-c2ccnc(Oc3ccccc3)n2)cc1 | -3.52 | -2.95 | -2.98 |  | -3.09 | 4.46 | -2.07 | 1.13 | 8.55 | -1.71 |
| CCn1c(-c2nonc2N)nc2c(C#CC(C)(C)O)ncc(OCC3CCNCC3)c21 | 60.7 | 88.2 | 74.2 | 89.3 | 57.7 | 86 | 4.53 | 11.1 | 5.08 | 23.3 |
| NS(=O)(=O)c1ccc(-c2ccc3c(NC(=O)C4CC4)n[nH]c3c2)cc1 | 0.97 | 1 | 1.38 | 0.67 | 0.25 | -0.65 | 0.33 | -2.37 | -0.74 |  |
